The values below come from PubChem BioAssay (NCI).

Structures are written as SMILES. Where “and” joins values, the source holds several entries; their conditions need not be identical. Identical values can stand only once. About 83,000 compounds went through this panel and 20% of them were active in at least one assay; those are over-represented in the sample as a whole.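 Testing used 96-well plates and a 48-hour single-concentration exposure. Example: -40 means 40% of the starting cells died.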 A number with no mark means an inactive call. Calls of active or inactive are those of the source. How the source made its calls: active means growth percent below 10; inactive means the rest.

Among the test systems are SR leukemia; RPMI-8226 leukemia; OVCAR-8 ovarian; OVCAR-5 ovarian; OVCAR-4 ovarian; SK-OV-3 ovarian; IGROV1 ovarian; OVCAR-3 ovarian; HS 578T breast; NCI/ADR-RES ovarian; T-47D breast; BT-549 breast; MDA-MB-435 melanoma; MCF7 breast; HCT-116 colon; HCC-2998 colon; KM12 colon; SW-620 colon.
Common to all, as to assay: NCI-60 one-dose screen, 48 h (100 = growth as untreated, 0 = no growth, -100 = all killed)
What all share (settings): 10 µM unless noted

On to `Cn1c(-c2ccccc2)cc(=O)cc1-c1ccccc1`, for which the growth in the assay with SR leukemia is 69.5%; in the assay with RPMI-8226 leukemia it was 78.9%; with OVCAR-8 ovarian, 80.1%; in the assay on OVCAR-5 ovarian it was 79.2%; in the assay with OVCAR-4 ovarian it was 85.6%; in the assay on SK-OV-3 ovarian, 92.4%. For the same compound, the growth in the assay on IGROV1 ovarian was 88%; in the assay on OVCAR-3 ovarian, 122%; in the assay on HS 578T breast, 105%; with NCI/ADR-RES ovarian it was 82.2%; in the assay with T-47D breast, 97.1%; in the assay on BT-549 breast, 86.8%. In addition, the growth with MDA-MB-435 melanoma was 116%; in the assay with MCF7 breast, 53.3%; in the assay with HCT-116 colon it was 61.6%; in the assay with HCC-2998 colon, 127%; in the assay on KM12 colon, 98.5%.
As for `COc1ccc(CCNC(=S)NN)cc1OC`, the growth with SR leukemia was 104%; in the assay on OVCAR-8 ovarian it was 103%; in the assay with OVCAR-5 ovarian, 104%; in the assay with OVCAR-4 ovarian, 99.3%; with SK-OV-3 ovarian, 121%; in the assay on IGROV1 ovarian, 107%. Further, the growth was 108% with OVCAR-3 ovarian; 102% in the assay on HS 578T breast; 102% in the assay with NCI/ADR-RES ovarian; 98.8% in the assay with T-47D breast; 118% with BT-549 breast; 111% with MDA-MB-435 melanoma. Besides, the growth was 93.9% in the assay on MCF7 breast, 84.2% in the assay with HCT-116 colon, 88.8% with HCC-2998 colon and 94.2% in the assay on KM12 colon.
For the compound `Nc1ccccc1SC1CC(=O)N(c2ccc(I)cc2)C1=O` (stereo not drawn), the growth in the assay with SR leukemia is 68.6%; in the assay on OVCAR-8 ovarian, 87.8%; in the assay on OVCAR-5 ovarian, 90.3%; with OVCAR-4 ovarian, 93.8%; in the assay with SK-OV-3 ovarian, 95.5%; in the assay on IGROV1 ovarian it was 85.2%. Besides, the growth was 87.1% in the assay with OVCAR-3 ovarian; 88.6% with HS 578T breast; 91.6% in the assay with NCI/ADR-RES ovarian; 82.3% in the assay with T-47D breast; 91.6% in the assay on BT-549 breast; 91.8% in the assay with MDA-MB-435 melanoma. The growth with SW-620 colon is 93.3%; in the assay with MCF7 breast it was 86.5%; in the assay on HCT-116 colon it was 95.3%; in the assay on HCC-2998 colon it was 103%; in the assay with KM12 colon, 79.1%.
Consider `O=C1C2=C(Nc3cc(Cl)ccc3N2)OC1c1c[nH]c2ccc(COc3ccccc3)cc12` (stereo not drawn), for which the growth was 85.4% with SR leukemia; 46.9% with OVCAR-8 ovarian; 88.2% with OVCAR-5 ovarian; 31.8% with OVCAR-4 ovarian; 26.7% in the assay with SK-OV-3 ovarian; 65.3% with IGROV1 ovarian. Moreover, the growth with OVCAR-3 ovarian was 55.1%; with HS 578T breast, 29.6%; in the assay on NCI/ADR-RES ovarian, 51.4%; in the assay with T-47D breast, 68.4%; with BT-549 breast it was 26.7%; in the assay on MDA-MB-435 melanoma it was 84.6%. Further, the growth with SW-620 colon was 85%; in the assay with MCF7 breast, 64.2%; in the assay on HCT-116 colon, 72.4%; in the assay on HCC-2998 colon, 83.7%; with KM12 colon it was 87.1%.
With `c1ccc2c[n+](Cc3ccc4ccccc4n3)ccc2c1`, the growth with SR leukemia is 98.1%; in the assay on OVCAR-8 ovarian, 69%; in the assay with OVCAR-5 ovarian it was 105%; in the assay on OVCAR-4 ovarian, 67.1%; with SK-OV-3 ovarian, 88.5%; in the assay on IGROV1 ovarian it was 80.5%. The growth in the assay on OVCAR-3 ovarian was 62.1%; in the assay with HS 578T breast it was 86.2%; with NCI/ADR-RES ovarian, 102%; in the assay with T-47D breast it was 62.6%; with BT-549 breast, 47.2%; with MDA-MB-435 melanoma, 90.3%. For the same compound, the growth in the assay with SW-620 colon is 87.5%; in the assay with MCF7 breast it was 72.2%; in the assay with HCT-116 colon, 59.3%; in the assay with HCC-2998 colon, 71.7%; with KM12 colon it was 76.1%.
Take `Cc1ccc2cccc([N+](=O)[O-])c2n1`: the growth is 97.7% and 94% in the assay with SR leukemia; 101% and 108% in the assay with OVCAR-8 ovarian; 104% and 101% in the assay with OVCAR-5 ovarian; 128% and 103% in the assay with OVCAR-4 ovarian; 102% and 100% in the assay on SK-OV-3 ovarian; 109% and 114% in the assay with IGROV1 ovarian. The growth in the assay on OVCAR-3 ovarian was 111% and 110%; in the assay with HS 578T breast, 111% and 109%; in the assay on NCI/ADR-RES ovarian, 113% and 102%; with T-47D breast it was 97.4% and 97.8%; with BT-549 breast it was 121% and 93.5%; in the assay with MDA-MB-435 melanoma it was 110% and 108%. Further, the growth in the assay on SW-620 colon was 119% and 103%; in the assay with MCF7 breast, 105% and 95.7%; with HCT-116 colon, 114% and 97.7%; with HCC-2998 colon it was 102% and 103%; with KM12 colon, 111% and 107%.
On to `CC(C)(C)OC(=O)c1ccc(NCc2cc(O)ccc2O)cc1`, for which the growth in the assay with SR leukemia is 3.5% (active); in the assay on OVCAR-8 ovarian it was 17.2%; in the assay on OVCAR-5 ovarian it was 106%; in the assay with OVCAR-4 ovarian it was 12.3%; in the assay with SK-OV-3 ovarian, 44.6%; in the assay with IGROV1 ovarian it was -14.3% (active). Besides, the growth was -83.8% (active) in the assay on OVCAR-3 ovarian; 30.8% in the assay on HS 578T breast; 23.1% with NCI/ADR-RES ovarian; -67.5% (active) in the assay with T-47D breast; -17.6% (active) in the assay on BT-549 breast; 20% with MDA-MB-435 melanoma. In addition, the growth in the assay with SW-620 colon was 18.9%; in the assay on MCF7 breast, 29.5%; in the assay with HCT-116 colon it was 36.2%; with HCC-2998 colon, 113%; in the assay with KM12 colon it was 8.14% (active).
